In PubChem BioAssay one finds composite z-score and composite Z-score data, which are given here for 15 molecules.

The target of assay [1] is Albumin (Bos taurus) (UniProt P02769). The assay is described as follows: bovine serum albumin binders on microarray, profiling panel, artefact control for SMM control protein annotation, biochemical, small-molecule microarray, Alexa647 label, 635/667 nm fluorescence (AID 1118).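 Note: score merges 667 nm emission intensity and signal-to-noise per printed compound spot.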 Conditions: BSA-A647 binding, fluorescence 635 nm, higher = more signal.
Assay [2] is described as follows: small-molecule microarray binders of probe aXIP, primary screen, biochemical, NeuroSMM set, 635/667 nm fluorescence (AID 1119).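 Note: probe is the protein aXip251-270 applied at 1 µg/mL to compound-printed slides; binding of probe to printed compounds measured as 667 nm fluorescence plus signal to noise.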 Conditions: higher = more signal, called active from +8 up or from −8 down.
Assay [3] can be described thus: small-molecule binders of probe aNOTCH3, primary screen, biochemical, small-molecule microarray, 635/667 nm fluorescence (AID 1120).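 Note: probe is a biotin-tagged antibody raised against NOTCH3 rather than NOTCH3 protein; score merges spot fluorescence near 667 nm with spot signal to noise.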 Conditions: higher = more signal.
Assay [4] is described as follows: small-molecule binders of probe aNOTCH2, primary screen, biochemical, small-molecule microarray, 635/667 nm fluorescence (AID 1121).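 Note: score merges feature fluorescence read at 667 nm with its signal to noise.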 Conditions: higher = more signal.
Assay [5] deals with Carbonic anhydrase 2 (Homo sapiens) (UniProt P00918). Briefly: CAII small-molecule binders, profiling panel, biochemical, small-molecule microarray, Alexa647-labelled CAII (AID 1122). The conditions noted are these: CAII-A647 binding fluorescence, higher = more signal.
A short description of assay [6]: COS7 lysate on small-molecule microarray, probe aHis, 635 nm (AID 1123).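 Note: z-score combines 667nm fluorescence intensity with signal-to-noise per printed compound spot.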 Conditions: COS7 cell lysate, fluorescence, higher = more signal.
Assay [7] can be described thus: compound binding in COS7 lysate, probe aLAP1, primary screen, cell lysate, small-molecule microarray (AID 1124).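 Note: lysate comes from COS7 cells expressing LAP1 and is applied at 0.3 µg/mL; score merges spot fluorescence near 667 nm with signal-to-noise over triplicate slides.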 The conditions noted are these: probe aLAP1, fluorescence, higher = more signal.
The test system of assay [8] is Sam68 (KHDRBS1). Briefly: Sam68 small-molecule binders, primary screen, biochemical, small-molecule microarray, 635 nm fluorescence (AID 1125).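 Note: score merges 667 nm channel intensity with signal to noise over triplicate slides.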 Conditions: small-molecule microarray binding, higher = more signal.
The subject of assay [9] is Chordin-like protein 2 (CHRDL2). The assay is described as follows: CHRDL2 small-molecule binders, primary screen, biochemical, small-molecule microarray, 635 nm fluorescence (AID 1126).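 Note: printed compound slides probed with Chrdl2 protein at 4 µg/mL for 1 h at 4 C; score merges 667 nm emission intensity with signal to noise over three replicate slides.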 Conditions: small-molecule microarray binding, fluorescence 635 nm; higher = more signal.
Assay [10] addresses Concanavalin-A (Canavalia ensiformis) (UniProt P02866). Briefly: ConA small-molecule binders, primary screen, artefact control for SMM control protein annotation, biochemical, small-molecule microarray, Alexa647 label, 635 nm (AID 1127).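 Note: z combines 667 nm emission intensity with signal-to-noise across three replicate slides.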 The conditions noted are these: ConA-A647 binding fluorescence, higher = more signal.

Activity calls are given as the source filed them.

Sequence of Concanavalin-A (Canavalia ensiformis) (P02866 whole entry, looked up): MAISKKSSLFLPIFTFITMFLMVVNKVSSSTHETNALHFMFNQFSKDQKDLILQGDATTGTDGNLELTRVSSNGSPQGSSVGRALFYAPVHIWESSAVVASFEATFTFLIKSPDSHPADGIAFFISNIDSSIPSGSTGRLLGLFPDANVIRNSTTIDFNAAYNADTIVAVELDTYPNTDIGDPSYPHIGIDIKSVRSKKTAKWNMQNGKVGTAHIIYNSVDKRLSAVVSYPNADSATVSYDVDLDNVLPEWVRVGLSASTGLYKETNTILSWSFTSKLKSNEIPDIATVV
Sequence of Albumin (Bos taurus) (P02769 whole entry, looked up): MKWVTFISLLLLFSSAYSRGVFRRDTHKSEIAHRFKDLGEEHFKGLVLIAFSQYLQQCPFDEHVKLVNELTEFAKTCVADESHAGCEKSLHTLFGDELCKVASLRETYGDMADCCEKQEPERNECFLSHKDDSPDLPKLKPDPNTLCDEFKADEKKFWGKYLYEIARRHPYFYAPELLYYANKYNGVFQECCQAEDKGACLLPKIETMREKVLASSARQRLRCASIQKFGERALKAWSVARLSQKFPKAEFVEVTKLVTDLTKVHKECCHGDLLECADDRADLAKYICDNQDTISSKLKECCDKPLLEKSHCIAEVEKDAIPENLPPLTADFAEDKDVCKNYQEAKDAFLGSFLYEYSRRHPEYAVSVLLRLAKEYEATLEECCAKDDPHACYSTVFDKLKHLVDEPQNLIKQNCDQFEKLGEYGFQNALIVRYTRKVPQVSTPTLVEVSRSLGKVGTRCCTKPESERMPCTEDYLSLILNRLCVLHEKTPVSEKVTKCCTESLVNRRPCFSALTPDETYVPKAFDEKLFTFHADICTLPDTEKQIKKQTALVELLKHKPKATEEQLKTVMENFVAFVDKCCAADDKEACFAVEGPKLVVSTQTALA

With `COC(=O)[C@@]1(Cc2ccc(F)cc2)[C@H]2c3cc(C(=O)N(C)C)n(Cc4ccc(C(F)(F)F)nc4)c3C[C@H]2CN1C(=O)c1ccccc1`, the composite z-score is 0.98 in assay [1]; 0.894 in assay [3]; -0.0531 in [4]; 0.726 in [5]; 3.26 in assay [6]; 0.311 in assay [7]. Also, the composite z-score in assay [8] turned out to be 1.33; in assay [9], 0.214; in assay [10], 1.1. Also, the composite Z-score in [2] is -0.387 (inactive).

With `CCCCCCc1nc(-c2ccc(OC)nc2)c(C)c2c1[Si](C(C)C)(C(C)C)OC2`, the composite z-score in assay [1] was -0.854; in assay [3] it was -0.122; in [4] it was -0.12; in assay [5], -0.195; in assay [6], -0.039; in [7], -0.459. Besides, the composite z-score in [8] is 0.18; in assay [9] it was 0.492; in assay [10], -0.141. The composite Z-score in [2] was 0.268 (inactive).

Regarding `C=C(C(=O)CC[C@@H](OC(=O)c1ccccc1-c1ccccc1C(=O)O)c1ccc(CO)o1)C(C)C`, the composite z-score is -0.41 in assay [1]; -0.0858 in assay [3]; -0.112 in [4]; 0.75 in assay [5]; 0.163 in [6]; 0.464 in assay [7]. For the same molecule, the composite z-score came out at 0.754 in assay [8], 0.386 in [9] and 0.278 in assay [10]. In addition, the composite Z-score in [2] is 0.0692 (inactive).

For the molecule `C[N+](C)(C)CCCC[C@@H]1NC(=O)[C@H]2C[C@@H](C(=O)NCCCCCN)[C@@H](c3ccc(O)cc3)N2C1=O`, the composite z-score is 0.567 in assay [1]; -0.0586 in assay [3]; -0.053 in assay [4]; 0.67 in assay [5]; 1.14 in assay [6]; 0.736 in assay [7]. In addition, the composite z-score in assay [8] amounted to 1.3; in assay [9], 0.444; in assay [10], 1.18. Further, in [2], the composite Z-score was -0.116 (inactive).

`C=CCNC(=O)[C@@H]1[C@H]2C(=O)O[C@H](c3ccccc3)[C@H](c3ccccc3)N2[C@H](c2ccc(OCCO)cc2)[C@@]12C(=O)N(C(=O)OCCOC)c1ccccc12`: the composite z-score in [1] was 0.258; in [3] it was -0.0362; in [4], -0.0432; in assay [5] it was 0.589; in assay [6], 2.37; in assay [7] it was 0.67. Moreover, the results for the composite z-score in [8], in [9] and in [10] were 1.29, 0.389 and 1.03, respectively. Besides, the composite Z-score in assay [2] was 1.01 (inactive).

As for `COC(=O)[C@@]1(Cc2ccc(F)cc2)[C@H]2c3cc(C(=O)N4CCCC4)n(CCc4c[nH]c5cc(F)ccc45)c3C[C@H]2CN1C(=O)c1ccccc1`, the composite z-score in assay [1] worked out at 0.978; in assay [3], 1.05; in [4] it was 0.488; in assay [5] it was 0.767; in assay [6], 2.76; in assay [7], 0.202. The figures for the composite z-score in [8], in [9] and in assay [10] were 1.33, 0.212 and 1.03, respectively. Further, the composite Z-score in [2] is 0.905 (inactive).

Take `O=C(CS)NCCCCCCNC(=O)[C@H]1C[C@H]2C(=O)NCC(=O)N2[C@H]1c1cccc(OCCO)c1`: the composite z-score is -0.509 in [1]; 0.191 in assay [3]; -0.0995 in [4]; 0.458 in assay [5]; 1.37 in assay [6]; 0.122 in [7]. For the same molecule, the composite z-score in assay [8] came out at 0.221; in assay [9], 0.283; in [10] it was 0.966. The composite Z-score in assay [2] was 0.54 (inactive).

As for `[N-]=[N+]=Nc1ccccc1C[C@@]1(C(=O)NCc2ccccc2)N=C(c2ccc(OCCCO)cc2)O[C@@H]1c1ccccc1`, the composite z-score in assay [1] is 0.747; in assay [3], 0.446; in assay [4] it was 0.309; in assay [5], 0.645; in assay [6] it was 1.99; in assay [7] it was 0.692. Besides, the composite z-score stood at 1.3 in [8], 0.621 in [9] and 0.775 in [10]. Besides, the composite Z-score in [2] was 0.157 (inactive).

With `COc1cccc(C)c1NC(=O)O[C@H]1[C@H](OC(=O)Nc2ccc3c(c2)OCO3)[C@H](OC(=O)Nc2ccc3c(c2)OCO3)[C@@H](OC)O[C@@H]1CO`, the composite z-score is 0.428 in [1]; 0.473 in [3]; -0.101 in [4]; 0.3 in assay [5]; 1.43 in assay [6]; 0.405 in [7]. In addition, the composite z-score in assay [8] stood at 1.3; in [9], 0.0955; in [10] it was 1.17. The composite Z-score in assay [2] is 0.645 (inactive).

In the case of `COc1c(C)cc(-c2cc3c(c(CCc4ccccc4)n2)[Si](C(C)C)(C(C)C)O[C@H]3c2ccccc2)cc1C`, the composite z-score in assay [1] is -0.0598; in assay [3], -0.0728; in assay [4], -0.14; in assay [5] it was -0.121; in assay [6], 0.463; in assay [7], -0.153. The results for the composite z-score in assay [8], in assay [9] and in assay [10] were -0.423, -0.2 and 0.398, respectively. Besides, the composite Z-score in [2] was 0.123 (inactive).

In the case of `COCCOC(=O)N1C(=O)[C@@]2(c3cc(C#CCNC(N)=O)ccc31)[C@H](c1ccccc1OCCO)N1[C@H](c3ccccc3)[C@H](c3ccccc3)OC(=O)[C@H]1[C@@H]2C(=O)N1CCCCCCC1`, the composite z-score in [1] is 0.0576; in assay [3], 0.0556; in assay [4], -0.121; in [5] it was 0.447; in [6], 0.75; in assay [7], 1.41. Besides, the composite z-score in assay [8] turned out to be 1.32; in assay [9], 0.354; in assay [10], 1.12. In addition, the composite Z-score in [2] was 0.627 (inactive).

Turning to `C[C@H]1C2[C@H](Cc3ccccc3)NC(=O)[C@]23C(=O)N[C@@H](Cc2ccccc2)C(=O)N2CCC[C@H]2C(=O)NC/C=C/CC/C=C/C3[C@@H]2O[C@]12C` (stereo not given in full), the composite z-score is 0.688 in [1]; 0.073 in assay [3]; -0.159 in [4]; 0.619 in assay [5]; 0.501 in assay [6]; 0.472 in assay [7]. Besides, the composite z-score is 0.868 in assay [8], 0.638 in assay [9] and 0.236 in assay [10]. In [2], the composite Z-score was -0.571 (inactive).

With `O=C1C2C=CC(C(O)C(c3ccccc3)c3ccccc3)N(Nc3ccccc3F)C2C(=O)N1c1ccccc1` (stereo not given), the composite z-score in assay [1] was 1; in [3] it was 0.24; in assay [4] it was -0.0386; in assay [5] it was 0.612; in assay [6], 2.99; in assay [7], 1.02. Moreover, the values for the composite z-score in assay [8], in assay [9] and in assay [10] were 1.31, -0.0392 and 0.5, respectively. For the same molecule, in assay [2], the composite Z-score was -0.173 (inactive).

Consider `C=C(C(=O)CC[C@@H](OC(=O)c1ccccc1-c1ccccc1C(=O)O)c1cccc(OCCO)c1)C(C)C`, for which the composite z-score is -0.757 in assay [1]; 0.107 in assay [3]; -0.0402 in [4]; 0.555 in [5]; 0.139 in assay [6]; 1.2 in assay [7]. Besides, the figures for the composite z-score in assay [8], in assay [9] and in assay [10] were 0.152, 1.26 and -0.539, respectively. Further, the composite Z-score in [2] is -0.88 (inactive).

In the case of `[N-]=[N+]=NCc1ccccc1[C@H]1OC(c2ccc(OCCCO)cc2)=N[C@@]1(Cc1ccccc1N=[N+]=[N-])C(=O)O`, the composite z-score turned out to be 0.892 in assay [1]; 0.297 in assay [3]; 0.0889 in [4]; 0.63 in [5]; 1.43 in assay [6]; 0.455 in assay [7]. Further, the figures for the composite z-score in [8], in [9] and in [10] were 1.33, 0.0332 and 1.14, respectively. Moreover, the composite Z-score in [2] is 0.59 (inactive).
